ugtP null kill: growth inhibition of ugtP-null S. aureus, primary screen, RN4220 ugtP deletion, OD600; growth inhibition, % (no concentration beside the values); 16 h; AID 1259309, 2017; 0.54% of 330,000 active; in the data active = growth inhibition above about 68%
BJeLR viability: MLPCN primary cell-based screen for lethality selective to Ras in HRASV12 cells; BJeLR (HRASV12) viability, CellTiter-Glo ATP luminescence, 48 h; inhibition, % (test concentration not listed); 0.17% of 300,000 active; AID 1554, 2009; in the data active = inhibition above about 50%
RN4220 kill: growth inhibition of S. aureus RN4220, primary screen, OD600; 0.33% of 330,000 active; 16 h; AID 1259311, 2017; inhibition, % (test concentration not listed); in the data active = inhibition above about 85%
Large screens that a line does not name were inactive. Only some compounds are listed: those with a hit (about 0.65% of all), similar ones and a draw of the others.

Cc1ccc(Cl)cc1N1CCN(C(=O)c2ccc(NC3=NC4CS(=O)(=O)CC4S3)cc2)CC1 (stereo not given)	none
c1ccc(C[n+]2c(-c3ccccc3)csc2Nc2ccccc2)cc1	ugtP null kill 85.2
CN1CCN(c2c(F)cc3c(=O)c(C(=O)O)cn4c3c2OCN4C)CC1	ugtP null kill 99, RN4220 kill 99
CC(=NNc1nc2ccccc2[nH]1)c1cccs1	none (no result: BJeLR viability)
CCOC(=O)COc1ccc2ccccc2c1/C=C/[N+](=O)[O-]	ugtP null kill 87
CN(CCC1CCOCC1)C(=O)CC1C(=O)NCCN1C/C=C/c1ccccc1 (stereo not given)	none
CCCCCCn1c(=O)c(C(=O)Nc2cccc(C)n2)c(O)c2ccccc21	none
NC(=O)c1ccccc1NC(=O)c1ccccc1Cl	none
O=C1c2ccccc2C(O)N1c1ccc(Cl)cc1 (stereo not given)	none
COC(=O)Cn1c(=NC(=O)c2ccc(Cl)s2)sc2cc(C)ccc21	none
CC(C)(C)c1ccc(NC(=O)COC(=O)c2ccc([N+](=O)[O-])s2)cc1	ugtP null kill 100 (no result: BJeLR viability)
O=[N+]([O-])c1cccc(N=Nc2ccc(O)cc2O)c1	none (no result: BJeLR viability)
COC(=O)c1c(NC(=O)c2ccco2)sc(C(=O)Nc2ccc(F)cc2)c1C	none
COc1ccc(OC)c2c1C(=O)c1ccccc1C2=O	none
Oc1c(Cl)cc(Cl)cc1/C=C/c1ccc2cccc(O)c2n1	RN4220 kill 91.2
O=C1c2cccc3cccc(c23)C(=O)N1CCN1CCN(C(=S)Nc2ccccc2)CC1	ugtP null kill 98, RN4220 kill 93
COC(=O)c1nc(Cl)c(Cl)c(N)c1Cl	none
COCCn1c(=NC(=O)c2cccs2)sc2cc(NC(C)=O)ccc21	none
COc1ccc(-c2cc(NCCc3ccncc3)n3ncnc3n2)cc1	none
CCn1cc(C(=O)O)c(=O)c2cnc(N3CCN(C(=S)NC(=O)c4ccccc4Cl)CC3)nc21	ugtP null kill 94, RN4220 kill 99
COc1cccc(/C=C2/SC(=S)N(CCCC(=O)Nc3ccc(O)cc3)C2=O)c1	none
O=C(c1ccc(-n2cncn2)c([N+](=O)[O-])c1)N1CCN(S(=O)(=O)c2ccc(F)c(F)c2)CC1	none (no result: ugtP null kill, RN4220 kill)
CCC1OC(=O)C(C)C(OC2C[C@@](C)(OC)C(O)C(C)O2)C(C)C(OC2OC(C)CC(N(C)C)C2O)[C@](C)(O)CC(C)C(=NOCOCCOC)C(C)C(O)[C@]1(C)O (stereo not given in full)	ugtP null kill 100.1, RN4220 kill 99.8 (no result: BJeLR viability)
CCCCOc1ccc(C)cc1CN(CCO)CCO	none
CCC1CN(C(=O)NCc2ccccc2)c2cc(C)ccc2O1 (stereo not given)	none
CCCCOC(=O)C1C2C=C[C@]3(CN(C(C)c4ccc(OC)cc4)C(=O)[C@H]13)O2 (stereo not given in full)	none
Cc1nc(SCc2nc3ccccc3[nH]2)c2oc3cc(Br)ccc3c2n1	none (no result: BJeLR viability)
CCOc1ccc(NC(=O)n2ncc3c(C)cccc32)cc1	none
CC(=O)[C@]1(O)Cc2c(O)c3c(c(O)c2[C@@H](O[C@H]2C[C@H](N)[C@H](O)[C@H](C)O2)C1)C(=O)c1ccccc1C3=O	BJeLR viability 82 (no result: ugtP null kill, RN4220 kill)
CCN(CC)c1ccc(-c2nc3cnccn3c2NC2CCCC2)cc1	none
CSc1ccc(Cl)c(C(=O)NCCOc2cc(C(C)C)ccc2C)c1	ugtP null kill 97.3, RN4220 kill 96.3
O=C(N/N=C/c1ccc2c(c1)OCO2)c1cccnc1	none (no result: ugtP null kill, RN4220 kill)
COc1cccc(/C=C2\SC(=S)N(CCCC(=O)Nc3cc(C)on3)C2=O)c1	BJeLR viability 100
Cc1cc(C)c(NC(=O)c2cn3c4c(c(N5CCN(C)CC5)c(F)cc4c2=O)OCC3C)c(C)c1 (stereo not given)	none
CC1=C(C(=O)OCc2ccccc2)C(c2ccc([N+](=O)[O-])cc2)NC(=O)N1C (stereo not given)	none
O=C(c1ccco1)N(Cc1ccc(Cl)cc1)C1CCS(=O)(=O)C1 (stereo not given)	none
O=C(CCl)c1ccc2c(c1)CCN2C(=O)C1CC1	none (no result: ugtP null kill, RN4220 kill)
CCCCn1c(=O)c(C(=O)Nc2ccccc2S(N)(=O)=O)c(O)c2ccccc21	RN4220 kill 93
O=C(NCCCn1ccnc1)c1ccc(S(=O)(=O)N2CCCCCC2)cc1	none
Cc1cc(NCCCn2ccnc2)n2ncc(-c3ccc(Cl)cc3)c2n1	ugtP null kill 91
C=CCNC(=O)c1ccc(S(=O)(=O)CC)c(Cl)c1Cl	none
CCOC(=O)c1c(N)sc(C(O)(C(F)(F)F)C(F)(F)F)c1-c1ccc(F)cc1	none
O=C(Nc1nnc(C(F)(F)F)s1)C1COc2ccccc2O1 (stereo not given)	ugtP null kill 88.4
N#CC(=NNc1cccc(Cl)c1)C(=O)c1ccccc1	ugtP null kill 100.0, RN4220 kill 100.1 (no result: BJeLR viability)
CCSc1nnc(NC(=O)c2ccc(Br)s2)s1	none
CCCOc1ccc(C(=O)O/N=C(\CC)c2ccc(C)cc2)cc1	none (no result: ugtP null kill, RN4220 kill)
CC(C)CCn1c(=O)c(C(=O)N/N=C/c2cccc(F)c2)c(O)c2ccccc21	none (no result: ugtP null kill, RN4220 kill)
O=C1c2cccc3cccc(c23)C(=O)N1CC1CCN(CC(O)COc2ccc3ccccc3c2)CC1 (stereo not given)	none
NC1=NCC(Cc2ccccc2)N1CCc1cc(C(F)(F)F)cc(C(F)(F)F)c1 (stereo not given)	none (no result: BJeLR viability)

Screening data as filed in PubChem.
